Screen size: about 420,000 compounds; about 64,000 (15%) were called active. Roughly 27% stayed inconclusive and do not appear here. Calls come from the whole dose curve; as a rule, active = well fitted inhibition curve with a large enough effect; inconclusive = small, poorly fitted or top-dose-only effect; inactive = flat fitted curve, though single readings scatter. The list is a sample of the results.
experiment: qHTS for Inhibitors of human tyrosyl-DNA phosphodiesterase 1 (TDP1): qHTS in cells in absence of CPT; details: DT40 Tdp1-/- hTDP1 cells, no CPT, ATP luminescence, 48 h; activity change, negative = growth inhibition: at 46.2 µM (top of the series); note: nearly all actives have a fitted effect of over 55% in size
Summary of the method: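 No-CPT arm: Tdp1-/-;hTDP1 DT40 cells (400/well) plus compounds, incubated ≥48 hr at 37 °C. Readout CellTiter-Glo luminescence.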
% is set by controls: 0 for no effect and ±100 for the full control effect; potency is the fitted concentration of half-maximal effect.

| Compound | activity change, negative = growth inhibition | Potency |
| --- | --- | --- |
| CCCn1c(N)c(C(=O)CSc2nnc(-c3cccnc3)n2-c2ccc(C)cc2C)c(=O)[nH]c1=O | -27.8% (inactive) | – |
| O=C(NCC(=O)N1CCCCCCC1)c1ccccc1Cl | 12.3% (inactive) | – |
| CCOc1ccccc1NC(=O)CN1CCN(S(=O)(=O)c2ccc(Br)cc2)CC1 | -17.6% (inactive) | – |
| COc1cc2[nH]c(=O)n(CCC(=O)NC3CCN(Cc4ccccc4)CC3)c(=O)c2cc1OC | 5.02% (inactive) | – |
| O=C(C1CCN(S(=O)(=O)c2cnc[nH]2)CC1)N1CCN(Cc2ccc3c(c2)OCO3)CC1 | – | 20.6 µM (active) |
| O=C(COC(=O)c1ccccc1OCCOc1ccccc1)Nc1cccc(Br)c1 | -20.2% (inactive) | – |
| Oc1[nH]c2ccc(Br)cc2c1N=Nc1nn[nH]n1 | 0.673% (inactive) | – |
| CC(C)CCNC(=O)Cn1c(=O)oc2cc(S(=O)(=O)N3CC(C)CC(C)C3)ccc21 (stereo not drawn) | – | 16.4 µM (active) |
| Cc1ccc(NS(=O)(=O)c2ccc(-c3ccc(=O)[nH]n3)o2)c(C)c1 | 7.41% (inactive) | – |
| CC(C)c1cc(C(=O)N(C)C2CCCN(Cc3ccccc3F)C2)n(C)n1 (stereo not drawn) | – | 25.9 µM (active) |
| O=C(c1ccc2c(c1)OCO2)N1CCOCC1 | 0.596% (inactive) | – |
| CCOC(=O)C1=C(C)NC(=S)NC1c1cccs1 (stereo not drawn) | -3.91% (inactive) | – |
| CCOC(=O)c1oc2c(CN3CCN(CCO)CC3)c(O)c(CC)cc2c(=O)c1-c1nc2ccccc2s1 | -7.24% (inactive) | – |
| O=C(CN(c1cccc(Cl)c1)S(=O)(=O)c1ccccc1)NN=C1CCCC1 | 9.75% (inactive) | – |
| O=C(c1csnn1)N1CCC[C@@]2(CCN(Cc3nccs3)C2)C1 | 4.1% (inactive) | – |
| CCc1cc2c(NC3CCCC3)ncnc2s1 | – | 4.61 µM (active) |
| CCN(CC)c1ccc(/C=N/NC(=O)CNC(=O)c2cccs2)cc1 | -28% (inactive) | – |
| O=C(CCNC(=O)C1CCN(S(=O)(=O)c2ccccc2)CC1)NC1CC1 | 7.77% (inactive) | – |
| O=C(CCNC(=O)c1ccc(Cl)cc1)NC1CCCc2ccccc21 (stereo not drawn) | 4.52% (inactive) | – |
| CCn1cc(C(=O)N[C@@H](C)C(=O)NCCO)c(=O)c2cc3c(cc21)OCO3 | 34.9% (inactive) | – |
| O=C(NC(=O)N1CCSCC1)c1c(Cl)cccc1Cl | -12% (inactive) | – |
| CCCCC(=O)Nc1c2c(nn1-c1ccc([N+](=O)[O-])cc1)CS(=O)(=O)C2 | 13.8% (inactive) | – |
| Cc1nc(N)sc1N=Nc1c(C)n(C)n(-c2ccccc2)c1=O | -17.5% (inactive) | – |
| CN(C)c1cc(N)c2ccccc2n1 (tested in a mixture with another compound) | -26.8% (inactive) | – |
| O=CN1CCN(C(=O)c2ccc(Br)o2)CC1 | 7.18% (inactive) | – |

| Compound | activity change, negative = growth inhibition | Potency |
| --- | --- | --- |
| O=C(COC(=O)c1ccccc1SCC(=O)NC1CCCCC1)NC1CCCCC1 | -14.5% (inactive) | – |
| COc1ccc(C(=O)N(Cc2ccc(N(C)C)cc2)C2CCS(=O)(=O)C2)cc1 (stereo not drawn) | -15% (inactive) | – |
| CCOC(=O)CSc1nnc(CNC(=O)c2cccs2)n1-c1cc(OC)ccc1OC | 0.211% (inactive) | – |
| O=C(COC(=O)c1cnccn1)Nc1cccc2ccccc12 | -7.74% (inactive) | – |
| Cc1cc(C)nc(NC(=O)c2cccc([N+](=O)[O-])c2)c1 | -72.1% (inactive) | – |
| CCC(C(=O)N1CCN(S(=O)(=O)c2sc(C(=O)O)c(C)c2C(=O)O)CC1)c1ccccc1 (stereo not drawn) | 21.9% (inactive) | – |
| CCCCN1C(=O)c2[nH]nc(-c3ccccc3O)c2C1c1cccc(OCc2ccccc2)c1 (stereo not drawn) | – | 18.4 µM (active) |
| CCOc1nc(-c2ccc(OC)cc2)ccc1-c1noc(-c2cc(OC)c(OC)c(OC)c2)n1 | – | 3.66 µM (active) |
| Nc1nnnn1/N=C/c1cccs1 | -11.8% (inactive) | – |
| O=C(NNC(=O)C1CCN(c2ncccn2)CC1)c1ccccc1 | -10% (inactive) | – |
| O=C(c1cc(COc2ccc(F)cc2F)on1)N1CCOCC1 | 3.74% (inactive) | – |
| C=CCOc1ccc(/C=C/C(=O)OCC(=O)NC2CCCCCC2)cc1 | -3.43% (inactive) | – |
| CC/C(=C(/c1ccccc1)c1ccc(OCC[N+](C)(C)C)cc1)c1ccccc1 | – | 23.1 µM (active) |
| COC(=O)N1CCC2(CCCN(Cc3ccccc3OC)C2)CC1 | -0.23% (inactive) | – |
| Cc1nnc(NC(=O)Cn2c(=O)sc3ccccc32)s1 | -4.38% (inactive) | – |
| Cc1ccc(CCNC(=O)CN2C(=O)CSc3ccc(S(=O)(=O)N4CCOCC4)cc32)cc1 | – | 20.6 µM (active) |
| COC(=O)c1[nH]c2ccc(Br)cc2c1NC(=O)Oc1ccccc1 | 1.63% (inactive) | – |
| Cc1ccccc1-c1ccc(Nc2ccc(C(=O)N3CCOCC3)cc2)nn1 | -17.6% (inactive) | – |
| Cc1ccccc1-c1n[nH]c(=S)n1C | 16.2% (inactive) | – |
| COc1ccc(C(C#N)Nc2ccccc2C)cc1 (stereo not drawn) | 8.96% (inactive) | – |
| CCc1ccc(CN(C)C(=O)CCc2nnc(-c3ccc(-c4ccccc4)cc3)o2)nc1 | – | 11.6 µM (active) |
| CCN(CC(=O)NCc1cccs1)C(=O)c1cccc(S(=O)(=O)Nc2ccccc2OC)c1 | -11.2% (inactive) | – |
| Cc1ccc(C2(C)NC(=O)N(CC(=O)N3CC(=O)Nc4ccccc43)C2=O)cc1 (stereo not drawn) | -4.34% (inactive) | – |
| O=C(CSc1n[nH]c(-c2cccs2)n1)N1CCCCC1 | 1.91% (inactive) | – |
| Cc1ccc(NS(=O)(=O)c2c(C)[nH]c(=O)[nH]c2=O)cc1C | -4.65% (inactive) | – |

| Compound | activity change, negative = growth inhibition | Potency |
| --- | --- | --- |
| O=C(NC(Cc1ccccc1)C(=O)N1CCCC(C(F)(F)F)C1)c1ccccc1 (stereo not drawn) | -7.09% (inactive) | – |
| COc1ccc2c(c1)cc1n2CCN=C1NN | -25.9% (inactive) | – |
| CC1C(O)CC2C(C(=O)O)=CO[C@@H](O[C@H]3OC(CO)C(O)C(O)C3O)C21 (stereo partly drawn) | -11.8% (inactive) | – |
| Cc1ccc(NC(=S)N2CCN(c3ncccn3)CC2)cc1C | -16.6% (inactive) | – |
| CCCCOCCCNC(=O)c1ccccc1OCC | -11.3% (inactive) | – |
| O=C(Nn1cnc2ccccc2c1=O)c1ccccc1 | 0.973% (inactive) | – |
| O=C(NCc1ccncc1)C(=O)NCC1OCCN1S(=O)(=O)c1ccc(Br)cc1 (stereo not drawn) | -29.5% (inactive) | – |
| COc1ccc(OCC(=O)Nc2nnc(-c3ccco3)s2)cc1 | -20.5% (inactive) | – |
| C#CCOc1ccc(C2CC(=O)Nc3c2c(C)nn3-c2nc(C)cc(C)n2)cc1 (stereo not drawn) | – | 20.6 µM (active) |
| CCOc1cccc(C(=O)Nc2nnc(S(=O)(=O)N(C)c3ccc(C)cc3)s2)c1 | – | 23.1 µM (active) |
| CCNc1nc(-c2cc3ccccc3o2)cs1 | -28.7% (inactive) | – |
| CC(Sc1nc2ccccc2c(=O)n1Cc1ccco1)C(=O)c1ccccc1 (stereo not drawn) | -5.11% (inactive) | – |
| O=C(/C=C/c1ccccc1[N+](=O)[O-])OC1CCCCC1=O (stereo not drawn) | 10.5% (inactive) | – |
| Cc1ccc(Oc2cc(NC(=O)CCCn3nc(C)c([N+](=O)[O-])c3C)cc([N+](=O)[O-])c2)cc1 | – | 18.4 µM (active) |
| Cn1cncc1COC(=O)c1ccc(Cl)cc1 | -6.89% (inactive) | – |
| Cc1cc(C)cc(NC(=O)COC(=O)c2cc(C)oc2C)c1 | 4.9% (inactive) | – |
| COc1ccc2cc(C(=O)O)n(CC(=O)c3ccccc3)c2c1 | 12.2% (inactive) | – |
| Cc1cc(F)ccc1NC(=S)NCCc1ccccc1 | -10.9% (inactive) | – |
| Cc1cc(C)c(S(=O)(=O)N2C=CC(C(F)(F)F)=NCC2)c(C)c1 | -29.9% (inactive) | – |
| O/N=C1\CC2(Cc3nonc31)OCCO2 | -7.73% (inactive) | – |
| Cc1nn(C(=O)c2c(F)cccc2F)c(C)c1S(=O)(=O)N1CCOCC1 | 1.73% (inactive) | – |
| Cc1ccc(CN2CCC(CNC(=O)c3cnn(-c4ccccc4Cl)c3C3CCN(C(=O)OC(C)(C)C)CC3)CC2)cc1 | – | 4.61 µM (active) |
| COc1ccc(NC(=O)Cn2c(=O)n(Cc3ccco3)c(=O)c3ccccc32)cc1 | -3.08% (inactive) | – |
| CC1(C)C(c2cccs2)=[N+]([O-])C2(CCCCC2=O)N1O (stereo not drawn) | -15.3% (inactive) | – |
| Cc1ccc2cccc(OCCCOc3ccccc3CO)c2n1 | – | 23.1 µM (active) |

| Compound | activity change, negative = growth inhibition | Potency |
| --- | --- | --- |
| COC(=O)c1ccc(C(=O)NC2CC(C)(C)Cc3c2cnn3-c2ccc(F)cc2)nc1 (stereo not drawn) | – | 3.66 µM (active) |
| O=C(Nc1nnc(SCc2ccccc2Cl)s1)c1cccc([N+](=O)[O-])c1 | -24.4% (inactive) | – |
| Cc1ccc(-n2c(SCC(=O)c3ccccc3)nc3c([nH]c4ccccc43)c2=O)cc1 | – | 3.66 µM (active) |
| S=c1[nH]nc(-c2ccccc2)n1/N=C/c1c[nH]c2ccccc12 | – | 6.51 µM (active) |
| O=C(Nn1c(-c2ccccc2)nc2ccccc2c1=O)c1ccc([N+](=O)[O-])cc1 | -6.88% (inactive) | – |
| CCOc1ccc(CCN2C(=O)C(=O)N([C@@H](CC(C)C)CN3CCC[C@H]3CN3C(=O)C(=O)NC[C@@H]3Cc3ccccc3)C[C@@H]2CC(C)C)cc1 | -20.4% (inactive) | – |
| NC(=O)C1CCN(C(=O)/C(=C/c2ccco2)NC(=O)c2ccccc2)CC1 | 2.41% (inactive) | – |
| CCc1noc(C)c1C(=O)OCC(=O)c1ccc(NC(=O)CC(C)C)cc1 | – | 25.9 µM (active) |
| CN(C)c1ccc(CNC(=O)CN2C(=O)COc3ccc(S(=O)(=O)N4CCCC4)cc32)cc1 | 7.19% (inactive) | – |
| COc1ccc(NC(=O)C(c2ccccc2)N2Cc3ccccc3C2=O)cc1 (stereo not drawn) | -8.19% (inactive) | – |
| CCc1ccc2ncc3c(-c4ccc(C)cc4)nn(CC(=O)NCc4ccccc4)c3c2c1 | -13.3% (inactive) | – |
| O=C(CSc1ccc([N+](=O)[O-])cn1)Nc1ccc(N2CCOCC2)cc1 | -0.217% (inactive) | – |
| CCc1cccc(CC)c1NC(=S)NCc1ccc2[nH]c(C)cc2c1 | – | 18.4 µM (active) |
| CN1CCN(CC(O)COCc2ccc3c(c2)OCO3)CC1 (stereo not drawn) | 4.13% (inactive) | – |
| CC(=O)c1c(C)oc2ccc(NS(=O)(=O)c3ccc(C(=O)O)cc3)cc12 | -15.3% (inactive) | – |
| CCCC/C(C)=N/NC(=O)NC1CCCCC1 | -7.22% (inactive) | – |
| CN(O)C(=S)c1ccccc1 | – | 0.164 µM (active) |
| Cc1ccc(N=Cc2c(O)cc(C)oc2=O)c(C)c1 | -7.95% (inactive) | – |
| NC(N)=Nc1nc(-c2ccccc2)c2cc(Cl)ccc2n1 | – | 16.4 µM (active) |
| CC(=O)c1sc(NC(=O)c2cccc3ccccc23)nc1C | -15.2% (inactive) | – |
| O=C(COC(=O)Cc1ccc(Br)cc1)Nc1ccc(N2CCOCC2)cc1 | 10% (inactive) | – |
| COc1ccccc1/C=C/C=N/NC(=O)CN1CCN(Cc2ccccc2)CC1 | -25.1% (inactive) | – |
| CCc1cccc(NC(=O)c2cnc(N3CCOCC3)c3ccccc23)c1 | – | 11.6 µM (active) |

From PubChem BioAssay AID686978 (National Center for Advancing Translational Sciences (NCATS), 2013)
